Experimental data: PubChem BioAssay
Active and inactive are the calls of the source. Unless noted, the rule behind the calls is not given here.

Assays:
[1] = anti-His antibody binders, primary screen, artefact control for SMM control protein annotation, biochemical, small-molecule microarray, 635 nm fluorescence (AID 1128); conditions: anti-His Alexa647 antibody binding, higher = more signal;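 note: score merges feature fluorescence with signal-to-noise for each printed compound spot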
[2] = test system: Human papillomavirus type 1a E7 protein (residues 1-88); experiment: HPV1a E7 small-molecule binders, primary screen, biochemical, small-molecule microarray, residues 1-88, 635 nm (AID 1129); conditions: small-molecule microarray binding, fluorescence 635 nm; higher = more signal
[3] = target: Focal adhesion kinase 1 (Homo sapiens) (UniProt Q05397); experiment: small-molecule microarray binders of FAK, primary screen, biochemical, 635/667 nm fluorescence, BSA, DTT (AID 1130); conditions: PTK2 binding, 635 nm fluorescence, higher = more signal;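 note: composite of spot emission at 667 nm and signal to noise over triplicate slides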
Focal adhesion kinase 1 (Homo sapiens), sequence (Q05397 whole entry, looked up): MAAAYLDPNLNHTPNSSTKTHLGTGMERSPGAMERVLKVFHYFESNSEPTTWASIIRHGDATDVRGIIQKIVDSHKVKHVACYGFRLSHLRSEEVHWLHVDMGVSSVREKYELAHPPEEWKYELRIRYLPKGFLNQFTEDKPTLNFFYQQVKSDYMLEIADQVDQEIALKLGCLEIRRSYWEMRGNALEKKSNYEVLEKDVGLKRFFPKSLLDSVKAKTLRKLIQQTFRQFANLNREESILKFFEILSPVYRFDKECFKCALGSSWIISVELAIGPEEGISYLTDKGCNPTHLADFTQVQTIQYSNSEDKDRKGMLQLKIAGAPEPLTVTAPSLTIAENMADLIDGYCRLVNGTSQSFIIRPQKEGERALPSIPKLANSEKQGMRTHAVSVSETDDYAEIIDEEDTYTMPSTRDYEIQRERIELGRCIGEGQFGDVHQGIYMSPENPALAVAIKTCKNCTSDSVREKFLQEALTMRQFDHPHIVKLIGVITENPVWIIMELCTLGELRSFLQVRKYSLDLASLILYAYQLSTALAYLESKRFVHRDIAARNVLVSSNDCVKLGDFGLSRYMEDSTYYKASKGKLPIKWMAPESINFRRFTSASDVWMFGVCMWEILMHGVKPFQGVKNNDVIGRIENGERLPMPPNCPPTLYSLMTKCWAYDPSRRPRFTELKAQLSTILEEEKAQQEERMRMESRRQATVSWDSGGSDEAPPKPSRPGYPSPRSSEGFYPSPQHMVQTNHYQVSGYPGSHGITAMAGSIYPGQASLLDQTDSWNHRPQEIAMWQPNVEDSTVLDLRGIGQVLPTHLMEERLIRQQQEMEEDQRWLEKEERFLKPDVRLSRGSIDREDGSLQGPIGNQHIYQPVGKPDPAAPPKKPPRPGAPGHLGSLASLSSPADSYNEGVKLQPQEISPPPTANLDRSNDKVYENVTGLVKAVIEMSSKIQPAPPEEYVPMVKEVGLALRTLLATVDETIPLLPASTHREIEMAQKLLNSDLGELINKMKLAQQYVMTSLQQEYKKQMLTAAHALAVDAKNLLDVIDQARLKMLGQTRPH

[4] = test system: Fibrinogen (Alexa647-labelled); experiment: fibrinogen binders on compound microarrays, profiling panel, artefact control for SMM control-protein annotation, biochemical, small-molecule microarray, 635/667 nm fluorescence (AID 1131); conditions: fibrinogen-A647 binding fluorescence, higher = more signal;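 note: z-score merges 667 nm fluorescence with per-spot signal-to-noise over triplicate slides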
[5] = target: Follistatin (Homo sapiens) (UniProt P19883); experiment: follistatin binders on small-molecule microarrays, primary screen, biochemical, small-molecule microarray, 635/667 nm fluorescence (AID 1132); conditions: FST binding, 635 nm fluorescence, higher = more signal
Follistatin (Homo sapiens), sequence (P19883 whole entry, looked up): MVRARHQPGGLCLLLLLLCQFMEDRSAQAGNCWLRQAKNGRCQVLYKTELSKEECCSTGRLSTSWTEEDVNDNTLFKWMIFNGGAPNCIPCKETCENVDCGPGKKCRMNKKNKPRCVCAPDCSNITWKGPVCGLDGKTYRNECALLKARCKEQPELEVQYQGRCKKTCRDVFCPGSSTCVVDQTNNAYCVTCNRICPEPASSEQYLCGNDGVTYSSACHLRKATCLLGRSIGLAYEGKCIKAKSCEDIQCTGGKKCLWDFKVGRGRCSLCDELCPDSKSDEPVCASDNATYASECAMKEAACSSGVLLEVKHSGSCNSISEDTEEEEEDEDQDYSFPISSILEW

[6] = target: Fibroblast growth factor 2 (Homo sapiens) (UniProt P09038); experiment: FGF2 binders on small-molecule microarrays, primary screen, biochemical, small-molecule microarray, 635/667 nm fluorescence (AID 1133); conditions: small-molecule microarray binding, FGF2, fluorescence 635/667; higher = more signal
Fibroblast growth factor 2 (Homo sapiens), sequence (P09038 whole entry, looked up): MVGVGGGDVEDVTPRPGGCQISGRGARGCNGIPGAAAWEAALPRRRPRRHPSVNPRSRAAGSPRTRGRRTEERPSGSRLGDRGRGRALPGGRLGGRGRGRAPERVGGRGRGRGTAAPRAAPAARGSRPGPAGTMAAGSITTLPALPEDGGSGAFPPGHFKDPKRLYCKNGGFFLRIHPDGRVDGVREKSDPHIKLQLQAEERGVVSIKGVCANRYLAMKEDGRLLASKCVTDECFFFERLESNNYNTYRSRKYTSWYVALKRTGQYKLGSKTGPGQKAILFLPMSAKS

[7] = mitochondrial membrane potential change in A549 cells, profiling panel, cell-based, JC-1 fluorescence, basal, 24 h, 100 nL (AID 1138); conditions: higher = more signal;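 note: A549 lung adenocarcinoma cells under basal conditions with no added stimulus; test concentration not given here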
[8] = test system: Lefty1; experiment: Lefty1 binders on small-molecule microarrays, primary screen, biochemical, small-molecule microarray, 635/667 nm fluorescence (AID 1139); conditions: small-molecule microarray binding, fluorescence 635/667; higher = more signal
[9] = test system: wheat germ agglutinin (Triticum aestivum), Alexa647-labelled; experiment: wheat germ agglutinin binders on compound microarrays, profiling panel, artefact control for SMM control-protein annotation, biochemical, small-molecule microarray, 635/667 nm fluorescence (AID 1140); conditions: WGA-A647 binding, 635 nm fluorescence, higher = more signal;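 note: score merges 667 nm feature emission with signal to noise over triplicate slides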
[10] = target: Luciferin 4-monooxygenase (Photinus pyralis) (UniProt P08659); experiment: firefly luciferase enzyme inhibitors, primary screen, biochemical, luminescence, purified enzyme, 2006 set (AID 1141); conditions: SteadyGlo luminescence, 30 min, higher = more signal, called active from +8 up or from −8 down;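 note: cell-free assay with purified firefly luciferase at 100 ng per well in PBS; test concentration not given here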
Luciferin 4-monooxygenase (Photinus pyralis), sequence (P08659 whole entry, looked up): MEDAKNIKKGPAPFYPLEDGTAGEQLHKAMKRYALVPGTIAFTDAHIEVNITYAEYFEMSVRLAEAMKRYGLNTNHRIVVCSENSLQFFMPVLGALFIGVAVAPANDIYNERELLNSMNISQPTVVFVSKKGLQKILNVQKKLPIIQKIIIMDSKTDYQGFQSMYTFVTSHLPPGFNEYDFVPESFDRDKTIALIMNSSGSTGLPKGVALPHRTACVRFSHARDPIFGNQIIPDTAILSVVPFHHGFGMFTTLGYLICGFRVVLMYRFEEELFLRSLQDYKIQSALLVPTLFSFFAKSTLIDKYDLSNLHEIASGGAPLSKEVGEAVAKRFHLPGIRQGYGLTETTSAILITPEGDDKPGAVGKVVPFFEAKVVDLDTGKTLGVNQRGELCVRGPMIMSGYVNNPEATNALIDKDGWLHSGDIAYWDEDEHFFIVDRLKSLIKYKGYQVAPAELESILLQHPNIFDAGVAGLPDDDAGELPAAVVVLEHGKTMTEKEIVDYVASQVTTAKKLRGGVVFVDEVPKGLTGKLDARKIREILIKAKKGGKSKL

[11] = test system: Wnt5a (protein binding on small-molecule microarray); experiment: Wnt5a binders on small-molecule microarray, primary screen, biophysical, 635/667 nm fluorescence (AID 1142); conditions: 635 nm fluorescence, higher = more signal;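 note: fluorescence read at 667 nm with signal to noise per printed feature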
[12] = cell viability in Huh7 cells, primary screen, cytotoxicity control for HCV replication inhibitor project, CellTiter-Glo luminescence, basal, 48 h (AID 1143); conditions: Huh7 HCV replicon, higher = more signal, called active from +8 up or from −8 down;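 note: Huh7 hepatoma cells carrying a hepatitis C replication reporter with no stimulus; test concentration not given here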
[13] = P. aeruginosa biofilm formation inhibitors, primary screen, PAO1 strain, BacTiter-Glo luminescence, LB-PBS (AID 1144); conditions: 12 h, higher = more signal
[14] = CREB reporter modulators without forskolin, primary screen, cell-based, PC12, CRE-LacZ reporter, unstimulated (AID 1145); conditions: no forskolin, luminescence, 4.5 h, higher = more signal, called active from +8 up or from −8 down
[15] = CREB reporter modulators under forskolin, primary screen, cell-based, PC12, CRE-LacZ reporter, forskolin-stimulated (AID 1146); conditions: luminescence, 4.5 h, higher = more signal, called active from +8 up or from −8 down;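 note: PC12 cells with 6xCRE LacZ reporter stimulated by forskolin 10 µM; beta-galactosidase reporter signal reflecting CREB driven transcription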
[16] = target: Streptavidin (Streptomyces avidinii) (UniProt P22629); experiment: streptavidin binders on small-molecule microarray, primary screen, artefact control for SMM compound annotation, biophysical, 635/667 nm fluorescence (AID 1147); conditions: streptavidin binding, higher = more signal;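 note: signal reflects streptavidin binding to arrayed compounds as a control protein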
Streptavidin (Streptomyces avidinii), sequence (P22629 whole entry, looked up): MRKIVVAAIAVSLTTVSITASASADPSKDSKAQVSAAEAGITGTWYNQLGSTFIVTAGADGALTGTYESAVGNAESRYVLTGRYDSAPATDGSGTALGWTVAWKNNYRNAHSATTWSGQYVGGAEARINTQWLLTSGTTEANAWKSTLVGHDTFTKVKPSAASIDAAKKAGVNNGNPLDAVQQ

[17] = small-molecule binders of probe aInhba, primary screen, biochemical, small-molecule microarray, 635/667 nm fluorescence (AID 1148); conditions: higher = more signal;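 note: score merges 667nm spot fluorescence with signal-to-noise for antibody binding to printed compounds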
[18] = target: Torsin-1A (Homo sapiens) (UniProt O14656); experiment: torsin A binders from cell lysate, primary screen, small-molecule microarray, wild-type, 635/667 nm (AID 1149); conditions: COS7 hTOR1A-WT lysate, 635 nm fluorescence, higher = more signal
Torsin-1A (Homo sapiens), sequence (O14656 whole entry, looked up): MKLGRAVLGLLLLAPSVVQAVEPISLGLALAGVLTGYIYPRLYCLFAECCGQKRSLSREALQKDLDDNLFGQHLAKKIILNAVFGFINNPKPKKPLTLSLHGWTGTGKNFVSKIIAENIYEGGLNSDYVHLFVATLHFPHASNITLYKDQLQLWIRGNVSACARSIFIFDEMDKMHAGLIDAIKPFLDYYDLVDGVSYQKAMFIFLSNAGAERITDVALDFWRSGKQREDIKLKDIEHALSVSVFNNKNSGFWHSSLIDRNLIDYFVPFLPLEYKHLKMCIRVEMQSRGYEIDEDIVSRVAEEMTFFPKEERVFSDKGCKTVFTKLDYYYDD

[19] = target: Torsin-1A (Homo sapiens) (UniProt O14656); experiment: small-molecule binders of mutant TOR1A in lysate, primary screen, cell lysate, small-molecule microarray, COS7 lysate, 635/667 nm fluorescence (AID 1150); conditions: COS7 hTOR1A mutant lysate, 635 nm fluorescence, higher = more signal;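 note: score pools 667 nm emission and signal to noise measuring lysate protein binding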
[20] = test system: Sonic hedgehog protein (Shh); experiment: small-molecule binders of Shh protein, primary screen, biochemical, small-molecule microarray, 635/667 nm fluorescence (AID 1151); conditions: small-molecule microarray binding, 635 nm fluorescence; higher = more signal;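 note: Shh protein binding to compounds spotted on small-molecule microarray slides; score combines spot fluorescence intensity with signal-to-noise across triplicate slides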

SMILES | composite z-score [1] | composite z-score [2] | composite z-score [3] | composite z-score [4] | composite z-score [5] | composite z-score [6] | z-score [7] | composite z-score [8] | composite z-score [9] | z-score [10] | composite z-score [11] | z-score [12] | z-score [13] | z-score [14] | z-score [15] | composite z-score [16] | composite z-score [17] | composite z-score [18] | composite z-score [19] | composite z-score [20]
CCOC(=O)C1=C[C@@H](c2ccccc2)N(S(=O)(=O)c2ccc(C)cc2)[C@H]1c1cccc(Cl)c1 | 2.44 | 1.17 | 0.283 | 0.612 | 0.938 | 0.111 | 3.78 | 0.465 | 1.31 | 1.18 (inactive) | 0.55 | -3.89 (inactive) | 1.51 (inactive) | 0.182 (inactive) | -0.451 (inactive) | 1.34 | 0.351 | 0.631 | 0.569 | 0.319
C=C(CCCC)C(=O)CC[C@@H](OC(=O)c1cccnc1)c1ccccc1OCCO | -0.349 | -0.107 | -0.0523 | 0.48 | 0.865 | 1.34 | 1.24 | 1.56 | 0.058 | -0.511 (inactive) | 0.047 | -1.55 (inactive) | -0.325 (inactive) | 4.16 (inactive) | 1.04 (inactive) | -0.368 | -0.128 | 0.417 | 0.781 | 1.76
CN(C)CCCNC(=O)[C@@H]1c2ccccc2C(=O)N(Cc2ccc(OC(F)(F)F)cc2)[C@H]1c1ccc(CO)cc1 | 0.21 | 0.701 | 0.0807 | 0.18 | 1.18 | -0.22 | 0.311 | 0.9 | -0.374 | 1.15 (inactive) | 0.0246 | -1.35 (inactive) | -1.42 (inactive) | -0.114 (inactive) | 0.77 (inactive) | 0.121 | -0.128 | -0.116 | 0.151 | 2.18
